D1 ag = Allosteric Agonists of the Human D1 Dopamine Receptor: qHTS | activation, % at 2 µM | HEK293 T-REx D1 cells, calcium flux, agonist mode | actives 1% (n = 360,000) | D(1A) dopamine receptor (Homo sapiens), P21728; in the data active = activation above about 30%; note: 0% is about no effect
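Inducible HEK293 T-REx D1 cells, force-coupled to calcium signalling, were plated at 4000 cells/well with tetracycline and held overnight at 30 C. After no-wash calcium dye loading, compound-evoked calcium rise over 180 s flagged agonists.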
DRD3 antagonist = qHTS of D3 Dopamine Receptor Antagonist: qHTS | D(3) dopamine receptor (Homo sapiens), P35462 | D3R cells, DiscoveRx beta-arrestin luminescence, antagonist mode; active compounds read low | max response, negative = inhibition, % | actives 2.5% (n = 360,000) | AID 652054, 2013; in the data active = max response below about -50%; note: % is set by controls: 0 for no effect and ±100 for the full control effect
Target sequence (P35462 whole entry, looked up): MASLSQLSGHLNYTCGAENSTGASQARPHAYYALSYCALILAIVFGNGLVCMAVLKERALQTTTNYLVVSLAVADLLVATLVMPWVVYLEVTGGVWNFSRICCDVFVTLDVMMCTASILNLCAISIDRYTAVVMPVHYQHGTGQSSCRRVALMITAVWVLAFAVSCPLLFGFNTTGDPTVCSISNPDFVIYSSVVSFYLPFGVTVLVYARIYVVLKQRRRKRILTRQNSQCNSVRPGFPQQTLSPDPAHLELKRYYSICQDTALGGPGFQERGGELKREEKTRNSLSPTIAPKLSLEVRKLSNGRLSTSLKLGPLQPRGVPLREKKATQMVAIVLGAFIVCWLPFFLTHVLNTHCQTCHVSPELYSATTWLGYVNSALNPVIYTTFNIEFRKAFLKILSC
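Cells plated overnight at 1500 cells/well, then exposed to library compounds with dopamine controls for 90 minutes at 37 degrees C. DiscoveRx reagent added for 30–60 minutes at room temperature; luminescence read, quantitative HTS format.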
D1 PAM = Potentiators of Human D1 Dopamine Receptor: qHTS; D(1A) dopamine receptor (Homo sapiens), P21728; HEK293 TREx D1 cells, calcium flux, dopamine EC20 potentiation; potentiation, % at 10 µM; actives 0.036% (n = 360,000); in the data active = potentiation above about 30%; note: 0% is about no effect
D3 ag = qHTS of D3 Dopamine Receptor Agonist: qHTS; D(3) dopamine receptor (Homo sapiens), P35462; D3R DiscoveRx beta-arrestin cells, luminescence, 90 min; max activation, %; actives 0.58% (n = 410,000); in the data active = max activation above about 30%; note: 0% is about no effect
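Agonist mode: compounds and dopamine controls were applied to plated cells for 90 min at 37 degrees C after an overnight attachment at 1500 cells/well. Luminescent read-out followed 30 - 60 minutes at room temperature with DiscoveRx detection reagent.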
D1 antagonist = Antagonist of Human D 1 Dopamine Receptor: qHTS; HEK293 TREx D1 cells, calcium flux, dopamine EC80; active compounds read low; actives 3.2% (n = 360,000); D(1A) dopamine receptor (Homo sapiens), P21728; activity change, negative = inhibition, % at 10 µM; AID 504652, 2011; in the data active = activity change below about -30%; note: % is set by controls: 0 for no effect and ±100 for the full control effect
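Tetracycline-induced HEK293 T-REx cells with force-coupled D1 receptor were loaded with a no-wash calcium dye. Compound was added after a 10 s baseline and read kinetically for 180 s; EC80 dopamine was then added and calcium flux followed another 180 s.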
The depositor's hits bear a star; · = not tested or not shown; ! = not active in a repeat. Hits are enriched below; roughly 6% of the tested compounds scored in any of these assays.

SMILES | D1 ag | DRD3 antagonist | D1 PAM | D3 ag | D1 antagonist
CC(C)CN(C(=O)COC(=O)c1ccc([N+](=O)[O-])o1)C1CCS(=O)(=O)C1 (configuration not stated) | 2 | 3 | -7 | 4 | -32*
CCOc1ccccc1-n1nnnc1SCc1nc2ccccc2s1 | 13 | 17 | -3 | -5 | -31*
Cc1nn(-c2ccccc2)c2nc(C(F)(F)F)[nH]c(=O)c12 | 0 | 29 | -3 | 2 | -5
O=C(O)c1nn(-c2cccc(Cl)c2)c(=O)cc1O | 1 | 13 | -4 | 3 | -44*
COc1ccc(CCNC(=O)c2cc(-c3ccc(C)cc3)nc3n[nH]c(-c4ccccc4)c23)cc1OC | 3 | · | 1 | 74* | 9
Nc1nc(Cl)nc2c1ncn2[C@@H]1O[C@H](CO)[C@@H](O)[C@@H]1F | · | · | · | 1 | ·
CC(=O)c1cc(-c2ccccc2)n(CCC(=O)Nc2ccc(C(C)C)cc2)c1C | 63* | · | -8 | 6 | -20
O=C(Nc1ccc(/C=C/c2ccc(NC(=O)c3cc(S(=O)(=O)O)c4cccnc4c3O)cc2S(=O)(=O)O)c(S(=O)(=O)O)c1)c1cc(S(=O)(=O)O)c2cccnc2c1O | · | · | · | -20 | ·
O=C1/C(=C/c2ccc(N3CCCC3)cc2)NC(=S)N1C1CC1 | 205* | -21 | 3 | -7 | -6
CCOc1ccccc1NC(=O)Cc1csc(COc2cccc(C)c2)n1 | 68* | · | 1 | 4 | 1
CN(C)CCn1c(NC(=O)c2ccc(Cl)cc2)nc2ccccc21 | 0 | -57* | -6 | -24 | 5
Cn1c(C(N)=O)cnc1Sc1ncc(C(F)(F)F)cc1Cl | 5 | -24 | -6 | -2 | -47*
CCOc1cc(N2CCOCC2)c(OCC)cc1NC(=O)C(NC(=O)c1c(F)cccc1F)C(C)C (configuration not stated) | · | -5 | · | 0 | ·
CCc1nnc(NS(=O)(=O)c2ccc(NC(=S)NC(=O)/C=C/c3ccc(OC)cc3)cc2)s1 | 4 | -73* | -3 | -31 | -30*
Cc1ccc(-c2nnc(Nc3ccc4c(c3)OCO4)c3ccccc23)cc1S(N)(=O)=O | 5 | 1 | 3 | -18 | 1
O=C(c1ccc(Cn2c(=S)[nH]c3ccc(N4CCOCC4)cc3c2=O)cc1)N1CCC(N2CCCCC2)CC1 | 2 | 8 | -4 | 2 | -8
Cc1cc(C(=O)CSc2nnc3c(Cl)cc(Cl)cn23)c(C)n1C | 1 | 11 | 3 | 1 | -31*
CSc1nc2ccc(S(=O)(=O)Nc3c(C)n(C)n(-c4ccccc4)c3=O)cc2s1 | 0 | 17 | -7 | 3 | -91*
COc1ccc(CCNC(=O)c2cccc(-n3cnc4cccnc43)c2C)cc1OC | 0 | · | -2 | 0 | -1
CCCCCCCCCCOc1cc2c(=O)c(C(=O)OCC)c[nH]c2cc1OCC | · | · | · | 5 | ·
COc1ccc(Cn2ccnc2SCC(=O)Nc2ccc3c(c2)OCCO3)cc1 | 0 | · | -4 | 2 | 4
O=C(O)CCCCCNC(=O)c1ccc(Br)cc1 | 2 | -9 | -2 | 0 | -15
O=[N+]([O-])c1ccccc1Nc1ccccc1 | 3 | 2 | 5 | -3 | -2
N#Cc1cc(N)ccc1Sc1ccc(Cl)cc1 | 1 | -27 | -9 | -5 | -32*
CC(C)(CNCc1ccccc1)NS(=O)(=O)c1ccc(Cl)cc1 | · | -57* | · | -10 | ·
Cc1cc(NC(=O)CSc2nc3ccccc3c(=O)n2CCCC(=O)NCc2ccccc2)n[nH]1 | 4 | 18 | -5 | 19 | -35*
Cc1ccc2nc(-c3ccc(NS(C)(=O)=O)cc3)cc(-c3ccccc3)c2c1 | 3 | -16 | 9 | 18 | 19
O=c1oc2cc(O)ccc2cc1-c1nc2ccccc2o1 | · | 64 | · | 5 | ·
O=C(Nc1ccc(N2CCCCC2)c(Cl)c1)c1ncn[nH]1 | 39* | -4 | 1 | -4 | 1
